# Hits are enriched below; roughly 4.2% of the tested compounds scored in any of these assays.
# RecA intein inh: inhibitors of M. tuberculosis RecA intein splicing; P9WHJ3; cell-free RecA intein splicing, fluorescence; inhibition, % (concentration not given with the values); hit rate 0.75% among 290,000; AID 2221; in the data active means inhibition above about 30%
# GDH-TPI inh: inhibits GDH-TPI coupling enzymes, artifact for Mtb FBA screen; GDH-TPI coupled enzyme counterscreen, NADH absorbance; inhibition, % at 4.8 µM; hit rate 1.2% among 360,000
# Mtb FBA inh: inhibitors of M. tuberculosis fructose-bisphosphate aldolase. P9WQA3. purified M. tuberculosis FBA, fluorescence read-out. inhibition, % at 1 µM. hit rate 2.3% among 360,000. AID 588726; in the data active means inhibition above about 27%
# Mtb betalactam: beta-lactam sensitization of Mtb H37Rv; M. tuberculosis H37Rv growth with meropenem, percent inhibition; hit rate 0.27% among 330,000; inhibition, % at 25 µM; call rule not given here;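 further: growth measured after seven days incubation then overnight dye step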
# CCHF vOTU inh: blocks the CCHF virus ovarian tumor domain protease; AID 651958; inhibition, % at 11.5 µM; hit rate 0.55% among 370,000; CCHFV vOTU protease, Pep-AMC fluorescence
# Hits are given with their value; – = inactive; ? = inconclusive; · = no result given; + = active, no number. Unless noted, no stated cut-off is given here; in the data, active means inhibition above about 30%; inactive means the rest.
SMILES,RecA intein inh,GDH-TPI inh,Mtb FBA inh,Mtb betalactam,CCHF vOTU inh
COc1cc(OC)cc(-c2c(C#Cc3ccsc3)c3cc(-c4cccc5[nH]ccc45)ccc3n2C)c1,·,–,–,–,–
COc1ccccc1-c1cc(C(F)(F)F)nc(N2CCN(c3ccccc3)CC2)n1,–,–,27.9,–,–
C[C@@H]1C=CCCO[C@]12C(=O)N(Cc1ccccc1C(F)(F)F)c1cccc(Br)c12,·,·,·,·,–
C=CCSc1nnc(-c2cc3c(s2)-c2ccccc2CC3)o1,–,–,+,–,–
COC(CNC(=O)c1ccc(-n2c(=S)[nH]c3ccccc3c2=O)cc1)OC,–,–,–,–,–
O=C(OC12CCCN(C1)/C(=C/c1cccnc1)C2)c1ccco1 (configuration not stated),·,·,·,·,–
COc1ccc(/C=C/C(=O)NC(=S)NNC(=O)c2cccnc2)cc1OC,–,38.4,–,–,–
COc1ccc(/C=C(\NC(=O)c2ccccc2)C(=O)N/N=C/c2sccc2C)cc1,–,39.6,–,–,–
COc1cc(/C=N/NC(=O)c2ccccc2)ccc1O,–,–,–,–,–
CN(C)c1ccc(/C=N/NC(=O)CNC(=O)/C=C/c2ccco2)cc1,–,40.5,–,–,–
O=C(Nc1nc2nccc(-c3ccccc3)n2n1)C(Cl)(Cl)Cl,–,–,172.8,–,–
COc1cc(/C=C/C(C)=NNc2ccccc2)ccc1O,·,32,–,·,–
Cc1cc(C(=O)Nc2ccc(F)cc2)n(-c2ccccc2)n1,·,·,·,·,–
O/N=C1/CCc2cccc3cccc1c23,–,–,–,–,–
COc1ccccc1-n1c(=S)sc2c(=O)n(Cc3ccco3)c(SC)nc21,–,39.6,–,–,–
CSC[C@H](NC(=O)COc1cc2c(c3oc(=O)c(C)c(C)c13)CCC(C)(C)O2)C(=O)O,–,–,+,–,–
CC1=C(C(=O)Nc2ccc(F)cc2)C(c2ccncc2)C2=C(CCCC2=O)N1 (configuration not stated),–,–,–,–,–
Cc1cccn2c(=O)c3cc(C(=O)NCc4cccnc4)c(=N)n(C(C)C)c3nc12,–,–,+,–,–
CC1CCC2(CC1)NC(=O)N(CC(=O)Nc1cccc(S(=O)(=O)N(C)c3ccccc3)c1)C2=O (configuration not stated),·,–,–,·,–
CCCn1c(=NC(=O)c2ccncc2)c(C#N)cc2c(=O)n3cccc(C)c3nc21,·,–,–,·,·
Cc1cc2nc(-c3ccc[nH]c3=O)n(Cc3ccc(F)cc3)c2cc1C,–,–,198.4,–,–
COc1cc(C=NCc2ccccc2)ccc1O,·,42,–,·,–
COC(=O)[C@]12C[C@H](CC(=O)NCc3ccccc3)C(=O)N(Cc3ccc(Cl)cc3Cl)C1=C[C@H](C(C)C)O[C@@H]2C1CC1,·,·,·,·,–
COc1cc(/C=N/Nc2cc(C)nc(NS(=O)(=O)c3ccccc3)n2)ccc1O,–,54,–,–,–
Cc1[nH][nH]c(=O)c1[C@@H](c1ccccc1[N+](=O)[O-])C(C#N)C#N,62.0,–,–,–,–
SMILES,RecA intein inh,GDH-TPI inh,Mtb FBA inh,Mtb betalactam,CCHF vOTU inh
OC(CCN1CCCCC1)(c1ccccc1)C1CC2C=CC1C2 (configuration not stated),·,·,·,·,–
COCCNC(=O)/C(C#N)=C/c1c(N2CCN(c3ccccc3)CC2)nc2ccccn2c1=O,–,–,–,–,–
CC(=O)Nc1cccc2cc(O)ccc12,·,–,–,·,–
COc1cc(/C=N/NC(=O)c2cc(-c3ccco3)nc3ccccc23)cc(OC)c1O,–,46.8,–,–,–
CC(=O)N1CC=C2C(C#N)=C(N)C(C#N)(C#N)C(CCc3ccccc3)C2C1 (configuration not stated),–,–,–,–,–
Brc1cccc(CN2CCN(c3ncc(Cc4ccccc4)cn3)CC2)n1,·,·,·,·,–
COC(=O)c1cccc(Cn2c(Cl)c(/C=N/NC(=O)c3ccccc3Cl)sc2=O)c1,–,–,–,–,–
CCOC(=O)c1sc(NC(=O)c2ccc(OC)cc2)nc1C,–,–,–,–,–
COc1ccc(-c2nnn3c2Cn2c4ccccc4c(=O)n2[C@@H](C(C)C)C3)cc1,·,·,·,·,–
CC(=NNC(=O)c1ccncc1)c1ccc(O)cc1O,·,41.4,–,·,–
COC(=O)c1cccc(Cn2c(Cl)c(/C=N/NC(=O)c3ccco3)sc2=O)c1,–,35.4,–,–,–
O=C(CSc1nnc(-c2ccccc2)n1Cc1ccco1)Nc1ccc(Oc2ccccc2)cc1,·,·,·,·,–
COc1cc(NC(=O)C2CCCN(S(=O)(=O)c3ccc(Br)s3)C2)cc(OC)c1 (configuration not stated),·,·,·,·,–
Cc1cc(NC(=O)Cc2cn(C)c3ccccc23)ccc1Nc1cccnc1,·,·,·,·,–
CCn1c(=NC(=O)c2ccco2)sc2cccc(F)c21,–,51.2,–,–,–
Cc1cccc(C)c1-n1c(C)cc(/C=C2\NC(=O)NC2=O)c1C,–,33.0,–,–,–
C=CCN1C=CC(=O)[C@@H](OC(=O)Nc2ccc(Br)cc2)[C@H]1c1ccccc1Br,·,33,–,·,–
COc1ccc(N2C(=O)CC(Sc3ncn[nH]3)C2=O)c(OC)c1 (configuration not stated),–,–,–,–,55
CCOC(=O)N1CCN(C(=O)C[C@H]2C[C@@]3(C(=O)OC)C(=C[C@H](C(C)(C)C)O[C@@H]3C)N(Cc3cccc4ccccc34)C2=O)CC1,·,·,·,·,–
COc1ccc(C(=O)NCC2CCN(C(=O)C(=O)c3cccs3)CC2)c(OC)c1,·,·,·,·,–
COc1cc(/C=N/Nc2cc(C)nc(NS(=O)(=O)c3ccc(C)cc3)n2)ccc1O,–,54,–,·,–
Cc1ccc2nc(-c3ccc(SCC(=O)O)nc3)[nH]c2c1,–,53.1,+,–,–
Cc1ccc(-n2c(SCC(=O)Nc3ccc4c(c3)OCCO4)nnc2-c2cccnc2)cc1,·,·,·,·,–
COc1ccc(Cc2nc(-c3cccs3)no2)cc1,–,–,–,–,–
C=CCN1C(=O)[C@@H](CC(=O)N2CCCC2)[C@]2(C(=O)OC)CCCCC=C12,·,·,·,·,–
SMILES,RecA intein inh,GDH-TPI inh,Mtb FBA inh,Mtb betalactam,CCHF vOTU inh
COc1ccccc1N1CCN(C2CCCN(S(=O)(=O)c3ccccc3)C2)CC1 (configuration not stated),–,–,163,?,–
Cc1cc(Cl)ccc1OCC(=O)NCCCN1CCOCC1,–,–,–,–,–
CCCC(=O)Oc1ccc2c(C)cc(=O)oc2c1,–,–,+,–,–
COCCCNC(=O)c1c(N)n(-c2cccc(S(N)(=O)=O)c2)c2nc3ccccc3nc12,–,–,138,–,–
O=C(NCCc1c[nH]c2ccccc12)OCc1cn(Cc2cccc(Cl)c2)nn1,·,·,·,·,–
CCCn1c(NC(=O)c2cccc(S(=O)(=O)N3CCCC3)c2)nc2ccccc21,–,35,–,–,–
CCc1ccccc1NC(=O)c1cccc(NC(=O)/C=C/c2ccco2)c1,–,44,–,–,–
Cc1c(Cl)cccc1NC(=S)/C(=C(\[O-])c1ccc(Cl)s1)[n+]1ccccc1,37,–,–,–,–
CC12CCCC(=O)C1CCC(=Cc1ccco1)C2=O (configuration not stated),·,32,–,·,–
COCc1[nH]nc2c1C(c1ccc(OC)cc1)C(C#N)=C(N)O2 (configuration not stated),58.4,–,–,–,–
COC(=O)[C@]12C=CCN1[C@H](c1ccc(Cl)cc1)c1c(c3ccccc3n1S(=O)(=O)c1ccc(C)cc1)C2,·,·,·,·,–
